# Data from PubChem BioAssay (NCATS).
# A number with no mark means an inactive call. Inconclusive results are not listed. Activity calls are given as the source filed them. Unless noted, calls follow the shape of the dose curve; as a rule, active = well fitted curve in the direction sought with a large enough effect; inconclusive = small, poorly fitted or top-dose-only effect, or another doubt; inactive = no such curve, though single readings can be large; an effect the other way counts as inactive or inconclusive.
# What was measured:
# [1] = AP1 Signaling Pathway (AID 357; active = well fitted curve in either direction with a large enough effect, not every such curve was filed as active)
# Summary of the method: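 Beta-lactamase reporter under AP-1 response element, ME-180 background. Stimulus: EC50 EGF. Compound exposure 5 h, 37 °C. Detection: CCF4, 2.5 h RT, 460/530 nm. Values: AC50 from titration.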
# [2] = NFAT Signaling Pathway (AID 444; active = well fitted curve in either direction with a large enough effect, not every such curve was filed as active); conditions: Jurkat NFAT-bla M1, carbachol, beta-lactamase ratio, 5 h; at 17.2 µM (top of the series)
# Summary of the method: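 Read-out: CCF4 FRET ratio (460 nm/530 nm) after 1 h RT dye loading, used for %activity and AC50 from titration series. Cells: Jurkat NFAT-β-lactamase/M1 line, treated with compound plus 1 uM carbachol for 5 h, 37 °C.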
# [3] = Stat Signaling Pathway (AID 446; active = well fitted curve in either direction with a large enough effect, not every such curve was filed as active)
# Summary of the method: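 Screening format detects activators and inhibitors alike: ME-180 SIE-bla cells stimulated at 40 pM IL-6 for 5 hrs with compound, then dual-emission beta-lactamase read at 405 nm excitation.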
# [4] = molecular target: Glucocorticoid receptor (Homo sapiens) (UniProt P04150); experiment: GR-GFP Redistribution (AID 450;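 active = compounds whose dose series gives a full or clear partial fitted curve of increased nuclear translocation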); conditions: U2OS GR-GFP nuclear translocation, laser cytometry, 2 h
# [5] = system: Zika virus NS2B-NS3 protease (linked construct); experiment: Primary screen NINDS Rhodamine qHTS for Zika virus inhibitors (AID 1347160)
# Summary of the method: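 Kinetic fluorescence (Ex 480 nm, Em 540 nm) over 15 min with 1.5 microM Rhodamine110 peptide and 25 nM linked protease.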
# [6] = OV-KATE Cancer Cell Toxicity qHTS against the NCATS CANVASS Library (AID 1347345)
# Summary of the method: (§1)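 ATP content after 72 h treatment, detected by CellTiter-Glo luminescence (15min room-temperature development), reflects cell viability. Wells contained 1000 cells and received compounds at 11 concentrations.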
# [7] = HPAF-II Cancer Cell Toxicity qHTS against the NCATS CANVASS Library (AID 1347346)
# Summary of the method: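 HPAF-II cells at 1000 cells/well were treated with an 11-point concentration series for 72 hours at 37 degrees C. Viability read by CellTiter-Glo luminescence.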
# [8] = UWB1.289 Cancer Cell Toxicity qHTS against the NCATS CANVASS Library (AID 1347347)
# Summary of the method: as §1
# [9] = OV-SAHO Cancer Cell Toxicity qHTS against the NCATS CANVASS Library (AID 1347348)
# Summary of the method: as §1
# [10] = Panc-1005 Cancer Cell Toxicity qHTS against the NCATS CANVASS Library (AID 1347349)
# Summary of the method: as §1
# [11] = SW1088 Cancer Cell Toxicity qHTS against the NCATS CANVASS Library (AID 1347350)
# Summary of the method: as §1
# [12] = COV-362 Cancer Cell Toxicity qHTS against the NCATS CANVASS Library (AID 1347352)
# Summary of the method: (§2)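 Cells at 1000/well were given compound 4 h after plating in an 11-point series. Viability was read by CellTiter-Glo luminescence after 72 h at 37 degrees C.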
# [13] = A2780 Cisplatin Sensitive Ovarian Cancer Cell Toxicity qHTS against the NCATS CANVASS Library (AID 1347353)
# Summary of the method: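 A2780 cells, 750/well, settled 4 h at 37 °C, then treated with an 11-point compound series for 72 h. Viability was read as ATPLite luminescence after 10 min at room temperature, with bortezomib as control.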
# [14] = UWB1.289-WTBRCA1 Cancer Cell Toxicity qHTS against the NCATS CANVASS Library (AID 1347354)
# Summary of the method: as §2
# [15] = HPAF-II 24hr Apoptosis Induction qHTS against the NCATS CANVASS Library (AID 1347356)
# Summary of the method: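 HPAF-II cells (500/well) exposed to compounds in 11-point series for 24 h at 37 degrees C; caspase-3/7 activity read by Caspase-Glo luminescence after 15 min at room temperature. Doxorubicin titration as control.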
# [16] = HEK293 18hr Apoptosis Induction qHTS against the NCATS CANVASS Library (AID 1347357)
# Summary of the method: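 Natural products applied to HEK293 for 18 hr; Caspase-Glo 3/7 readout.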
# [17] = HEK293 24hr Apoptosis Induction qHTS against the NCATS CANVASS Library (AID 1347359)
# Summary of the method: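 Caspase-3/7 activation measured as luminescence from the DEVD-based Caspase-Glo reagent, 15 min at room temperature, following 24-hour compound treatment of HEK293 cells.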
# [18] = system: NAD(P)H diaphorase (Clostridium kluyveri); experiment: Diaphorse counterscreen qHTS: Assay Interference Panel against the NCATS CANVASS Library (AID 1347362)
# Summary of the method: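 Counterscreen for coupling-enzyme interference: resorufin fluorescence from resazurin/NADH turnover, read after 5 min at room temperature. Compounds were tested over an 11-point series after 15 min dark preincubation with diaphorase in PBS-Tween.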
# [19] = molecular target: Luciferin 4-monooxygenase (Photinus pyralis) (UniProt P08659); experiment: Firefly luciferase counterscreen qHTS: Assay Interference Panel against the NCATS CANVASS Library (AID 1347363)
# Summary of the method: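 Luminescence inhibition readout: compounds (11-point qHTS) sat 15 min at room temperature with substrate mix (0.013 mM luciferin and ATP), then firefly luciferase was added and signal read 5 min later.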
# [20] = KB-3-1 Cancer Cell Toxicity qHTS against the NCATS CANVASS Library (AID 1347366)
# Summary of the method: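 Cytotoxicity toward KB-3-1 cells (500/well, DMEM + 10% FBS) was scored by CellTiter-Glo luminescence following 72 hr exposure at 37C, with bortezomib titrated as control.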
# [21] = G06 Cancer Cell Toxicity qHTS against the NCATS CANVASS Library (AID 1347368)
# Summary of the method: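 G06 dog glioma cells, 500 per well, exposed 72 hr at 37C, 5% CO2 to compounds in an 11-point series. Cytotoxicity read as ATP content by CellTiterGlo luminescence.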
# [22] = MCF7 Cancer Cell Toxicity qHTS against the NCATS CANVASS Library (AID 1347369)
# Summary of the method: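 This 72 hr qHTS scored MCF7 viability by CellTiterGlo luminescence, with 500 cells/well; bortezomib titration ran as control.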
# [23] = qHTS for ATAD5 Antagonist screened against the NCATS CANVASS Library (AID 1347370)
# Summary of the method: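 HEK293T cells with stably integrated ATAD5-luciferase reporter, 2000/well, 5 h attachment; compounds plus 10 µM 5-fluorouridine, 16 h at 37 °C. Luciferase luminescence read, with CellTiter-Fluor viability read first.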
# [24] = J3T Cancer Cell Toxicity qHTS against the NCATS CANVASS Library (AID 1347371)
# Summary of the method: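 J3T dog glioma cells, 500 per well, treated 72 h at 37C with compounds (11-point qHTS); viability from ATP content by CellTiterGlo luminescence; bortezomib titration as control.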
# [25] = molecular target: Nuclear receptor subfamily 1 group I member 3 (Homo sapiens) (UniProt Q14994); experiment: qHTS for Constitutive Androstane Receptor (CAR) Antagonist screened against the NCATS CANVASS Library (AID 1347372)
# Summary of the method: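 HepG2-CYP2B6-hCAR double-stable cells plated, 4hr attach; cpd pin-transferred; CITCO 50 nM final; 24hr 37C/5% CO2; CellTiter-Fluor 1hr (fluorescence), then ONE-Glo luminescence.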
# [26] = molecular target: Nuclear receptor subfamily 1 group I member 3 (Homo sapiens) (UniProt Q14994); experiment: qHTS for Constitutive Androstane Receptor (CAR) Agonist screened against the NCATS CANVASS Library (AID 1347373)
# Summary of the method: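 HepG2 cells stably carrying hCAR and a CYP2B6-2.2kb luciferase reporter, treated 24hr at 37C with compounds plus 1.5uM PK11195; activation by ONE-Glo luminescence, viability by CellTiter-Fluor.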
# [27] = qHTS for Inflammasome Signaling Inhibitors: IL-1-beta AlphaLISA screen against the NCATS CANVASS Library (AID 1347379)
# Summary of the method: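 THP-1 cells pretreated 1 hr with compound (up to 57.5 uM final), then stimulated with LPS (250 ng/mL final) and ATP (1.25 mM final). Secreted IL-1B measured by AlphaLISA after 16 hr; glyburide as positive control.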
# [28] = qHTS for Antimalaria activity screened against the NCATS CANVASS Library (AID 1347380)
# Summary of the method: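 Red blood cells infected with P. falciparum Dd2 (2.5% hematocrit final, 0.3% parasitemia) were exposed to compounds in an 11-point qHTS series for 72 hr at 37C under 5% O2 and 5% CO2. Lysis buffer with SYBR Green was then added for 18 hr, and fluorescence was read at 485/535 nm.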
# [29] = Inflammasome Signaling qHTS Counterscreen: IL-1-beta AlphaLISA counterscreen against the NCATS CANVASS Library (AID 1347381)
# Summary of the method: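 Cell-free interference check: compounds added to medium spiked with 4 pg purified IL-1β. Anti-IL-1β acceptor beads (6 ug/mL) with 0.6 nM biotinylated antibody added for 1 h at RT, then streptavidin donor beads (24 ug/mL) for 30 min in the dark. AlphaLISA read at 680/615 nm.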
# [30] = Cytotoxicity qHTS for assessment of Hepg2 cells membrane integrity screened against the NCATS CANVASS Library (AID 1347387)
# Summary of the method: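 HepG2 cells (2000/well) attached overnight, then exposed 5 hr at 37C to compounds in an 11-point series (0.59 nM - 46 uM final). LDH release from damaged membranes read fluorometrically (CytoTox-ONE; 560/590 nm) after 10 min at room temperature.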
# [31] = qHTS for Activators of p53 Stress Response Pathway screened against the NCATS CANVASS Library (AID 1347388)
# Summary of the method: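 Beta-lactamase reporter driven by p53 response elements in HCT-116 cells, read as the 460 nm/530 nm emission ratio after CCF4 loading, following 16 h of exposure to an 11-point series. Cell viability was measured in the same wells by CellTiter-Glo luminescence.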
# [32] = qHTS assay for small molecule disruptors of mitochondrial membrane potential screened against the NCATS CANVASS Library (AID 1347389)
# Summary of the method: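 HepG2 cells (2,000/well) plated overnight, then exposed to compounds in 11-point qHTS series for 1 h at 37C before 30 min Mito-MPS dye; depolarization read as fall in red aggregate (590 nm) to green monomer (535 nm) fluorescence.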
# [33] = Secretion counterscreen for inhibitors of the SERCaMP assay screened against the NCATS CANVASS Library (AID 1347390)
# Summary of the method: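 Natural products are titrated in an 11-point series up to 77 uM onto SH-SY5Y-GLuc STOP cells for 20 h. Secreted reporter activity is measured as coelenterazine-driven luminescence, with Brefeldin A on each plate.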
# [34] = qHTS for activators of Nrf2/ARE signaling pathway screened against the NCATS CANVASS Library (AID 1347391)
# Summary of the method: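 ARE-bla HepG2 beta-lactamase reporter cells exposed to compounds for 16 h at 37C; CCF4 substrate 2 h, fluorescence at ex 405 nm, em 460/530 nm. Viability by CellTiter-Glo luminescence.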
# [35] = qHTS for activators of dead-cell proteases activity screened against the NCATS CANVASS Library (AID 1347392)
# Summary of the method: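 Compounds are pin-transferred onto attached HepG2 cells, giving 11 final concentrations. After 5 h at 37C, AAF-aminoluciferin reagent is added and luminescence is recorded at room temperature.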
# [36] = Vero-766 cells viability qHTS against the NCATS CANVASS Library: Counterscreen for Zika virus inhibition assay (AID 1347394)
# Summary of the method: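 Counterscreen for toxicity: Vero 766 cells exposed 72 h to an 11-point compound series, viability by CellTiter-Glo.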
# [37] = qHTS for inhibitors of Wild type Zika virus screened against the NCATS CANVASS Library (AID 1347396)
# Summary of the method: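 Protection against wild-type Zika cytopathic effect is measured in African green monkey Vero 766 cells exposed to an 11-point compound series. Surviving cells are quantified by CellTiter Glo luminescence after 72 h.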
# [38] = qHTS for inhibitors of Rabies Virus screened against the NCATS CANVASS Library (AID 1347402; calls by dose curve)
# Sequence of Nuclear receptor subfamily 1 group I member 3 (Homo sapiens) (Q14994 whole entry, looked up): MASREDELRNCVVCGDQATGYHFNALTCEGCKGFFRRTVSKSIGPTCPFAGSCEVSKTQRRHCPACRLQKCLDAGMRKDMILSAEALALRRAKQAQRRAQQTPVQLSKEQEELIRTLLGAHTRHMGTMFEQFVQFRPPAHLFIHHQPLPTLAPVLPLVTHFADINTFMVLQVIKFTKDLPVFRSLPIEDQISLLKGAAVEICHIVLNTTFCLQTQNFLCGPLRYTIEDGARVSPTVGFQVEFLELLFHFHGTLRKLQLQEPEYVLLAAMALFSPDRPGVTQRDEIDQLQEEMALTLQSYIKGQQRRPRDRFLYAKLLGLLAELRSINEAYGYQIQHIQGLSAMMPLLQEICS
# Sequence of Luciferin 4-monooxygenase (Photinus pyralis) (P08659 whole entry, looked up): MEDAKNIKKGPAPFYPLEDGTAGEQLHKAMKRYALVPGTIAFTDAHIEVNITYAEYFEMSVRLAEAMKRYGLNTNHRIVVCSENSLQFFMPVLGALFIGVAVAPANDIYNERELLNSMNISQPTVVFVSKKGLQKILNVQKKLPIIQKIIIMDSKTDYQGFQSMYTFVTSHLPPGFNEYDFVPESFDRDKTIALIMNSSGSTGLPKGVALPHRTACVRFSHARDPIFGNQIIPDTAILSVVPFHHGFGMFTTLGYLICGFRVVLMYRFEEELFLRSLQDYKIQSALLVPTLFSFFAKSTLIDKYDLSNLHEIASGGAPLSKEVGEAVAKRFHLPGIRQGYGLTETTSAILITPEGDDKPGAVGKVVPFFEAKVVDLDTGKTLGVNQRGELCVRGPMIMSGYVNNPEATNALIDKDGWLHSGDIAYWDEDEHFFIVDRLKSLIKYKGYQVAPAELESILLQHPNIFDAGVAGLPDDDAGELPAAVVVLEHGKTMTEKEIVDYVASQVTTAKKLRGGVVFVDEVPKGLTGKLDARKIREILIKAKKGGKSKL
# Sequence of Glucocorticoid receptor (Homo sapiens) (P04150 whole entry, looked up): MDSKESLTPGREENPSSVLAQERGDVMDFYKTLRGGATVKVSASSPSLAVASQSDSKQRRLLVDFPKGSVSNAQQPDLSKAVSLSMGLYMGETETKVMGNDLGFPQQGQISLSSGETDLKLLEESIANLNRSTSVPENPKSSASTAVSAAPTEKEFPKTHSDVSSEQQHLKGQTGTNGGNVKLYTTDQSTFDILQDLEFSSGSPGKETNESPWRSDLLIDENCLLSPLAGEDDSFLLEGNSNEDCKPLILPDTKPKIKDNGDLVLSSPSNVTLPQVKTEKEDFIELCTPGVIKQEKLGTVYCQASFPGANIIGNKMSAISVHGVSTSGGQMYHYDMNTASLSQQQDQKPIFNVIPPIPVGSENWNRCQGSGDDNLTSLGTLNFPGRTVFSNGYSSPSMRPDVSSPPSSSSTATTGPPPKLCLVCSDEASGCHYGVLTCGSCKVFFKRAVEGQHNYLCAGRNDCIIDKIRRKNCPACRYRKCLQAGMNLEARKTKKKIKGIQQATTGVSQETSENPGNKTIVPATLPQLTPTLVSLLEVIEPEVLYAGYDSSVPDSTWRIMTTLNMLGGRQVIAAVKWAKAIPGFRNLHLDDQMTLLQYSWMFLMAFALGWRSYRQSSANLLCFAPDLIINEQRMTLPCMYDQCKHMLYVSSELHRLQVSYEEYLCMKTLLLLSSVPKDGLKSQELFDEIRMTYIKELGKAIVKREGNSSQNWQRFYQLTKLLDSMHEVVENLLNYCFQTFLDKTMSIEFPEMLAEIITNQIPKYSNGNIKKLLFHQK
structure (smiles),measurement,setting,value
c1ccc2c3c([nH]c2c1)CNCC3,outcome,[1],inactive
same,"activity change, negative = inhibition",[2],11%
same,outcome,[3],inactive
same,Potency,[4],> 20.6 µM
same,Potency,[5],inactive
same,Potency,[6],inactive
same,Potency,[7],inactive
same,Potency,[8],inactive
same,Potency,[9],inactive
same,Potency,[10],inactive
same,Potency,[11],26.6 µM (active)
same,Potency,[12],inactive
same,Potency,[13],inactive
same,Potency,[14],inactive
same,outcome,[15],inactive
same,Potency,[16],inactive
same,Potency,[17],inactive
same,outcome,[18],inactive
same,outcome,[19],inactive
same,Potency,[20],inactive
same,Potency,[21],inactive
same,Potency,[22],inactive
same,Potency,[23],inactive
same,Potency,[24],inactive
same,Potency,[25],inactive
same,outcome,[26],inactive
same,Potency,[27],inactive
same,Potency,[28],inactive
same,outcome,[29],inactive
same,outcome,[30],inactive
same,Potency,[31],inactive
same,Potency,[32],inactive
same,Potency,[33],inactive
same,Potency,[34],inactive
same,Potency,[35],inactive
same,Potency,[36],inactive
same,Potency,[37],inactive
same,outcome,[38],inactive
